# Compounds with a hit are over-represented: about 21% of the library has one in this group of screens.
# Sm TGR inh: qHTS Assay for the Inhibitors of Schistosoma Mansoni Peroxiredoxins; Schistosoma mansoni thioredoxin glutathione reductase (TGR), Q962Y6; purified TGR, DTNB reduction, TNB absorbance 405 nm; Potency, µM (series often up to 114 µM), without a hit: at the top dose activity change, negative = inhibition, usual class: inhibitors; actives 3% (n = 360,000); also: potency is read from the fitted curve at half-maximal effect; % is scaled to controls: 0 for no effect and ±100 for the full control effect; nearly all actives have a fitted effect of over 60% in size
#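 First, TGR (20 nM dispensed) and NADPH were mixed with compound. Second, a 15 min room-temperature incubation followed. Third, further NADPH and then DTNB were added to start the reaction. Finally, TNB absorbance was monitored kinetically.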
# NS1 function inh: qHTS Assay for Inhibitors of Influenza NS1 Protein Function; Potency, µM (doses to about 46.1 µM), for inactives: at the highest dose activity, positive = more growth; actives 0.4% (n = 270,000); AID 2326, 2010; calls by dose curve; also: potency is read from the fitted curve at half-maximal effect; actives are rising curves; nearly all actives have a fitted effect of over 50% in size
#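 In this qHTS, NS1 from influenza A is expressed in budding yeast, where it slows growth. Cells are switched from glucose to 2% galactose medium (pH 6.0, -URA), treated with compound, and growth recovery is read at OD600.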
# Pf growth 48h: Primary qHTS for delayed death inhibitors of the malarial parasite plastid, 48 hour incubation; P. falciparum luciferase growth in erythrocytes, 48 h; Potency, µM (top dose mostly 28.7 µM), without a hit: top-dose activity change, negative = inhibition, actives largely listed as inhibitors; actives 5.9% (n = 310,000); also: potency is read from the fitted curve at half-maximal effect; % is scaled to controls: 0 for no effect and ±100 for the full control effect
#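 Luciferase-expressing P. falciparum in infected erythrocytes (2% hematocrit, 0.1% parasitemia final) in RPMI 1640/0.5% Albumax were exposed to compound for 48 hours at 37 C, 5% CO2; growth read as luminescence.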
# Cycloheximide cs: Cycloheximide Counterscreen for Small Molecule Inhibitors of Shiga Toxin; cell reporter, cycloheximide protein synthesis inhibition counterscreen; max response, %; actives 12% (n = 300,000); in the data active = max response mostly above about 13%, no sharp cut-off; inactive = mostly below about 14%; also: read at 38.3 µM for the half of the compounds with a filed dose; 0% is about no effect
# Shiga toxin inh: A qHTS for Small Molecule Inhibitors of Shiga Toxin | Vero cells, Shiga toxin protein synthesis inhibition reporter | actives 9.2% (n = 290,000) | inhibition, % at 38.7 µM; in the data active = inhibition mostly above about 28%, no sharp cut-off; inactive = mostly below about 43%; also: 0% is about no effect
# Pf growth 96h: Primary qHTS for delayed death inhibitors of the malarial parasite plastid, 96 hour incubation; P. falciparum luciferase reporter growth, 96 h; actives 6.9% (n = 320,000); Potency, µM (titrated, usually from 28.7 µM), inactives show at the highest dose activity change, negative = inhibition, actives largely listed as inhibitors; also: potency is read from the fitted curve at half-maximal effect; % is scaled to controls: 0 for no effect and ±100 for the full control effect
#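 Parasite growth measured via integrated firefly luciferase reporter in P. falciparum. Infected erythrocytes at 2% hematocrit, 0.05% parasitemia final were treated 96 hours at 37 C under 5% CO2, and luminescence was read.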
# An asterisk follows results filed as active; u = inconclusive; x = no result shown; ! = a repeat was not active; [ ] = dose if it differs, or a comment. Unless noted, calls follow the shape of the dose curve; as a rule, active = well fitted curve in the direction sought with a large enough effect; inconclusive = small, poorly fitted or top-dose-only effect, or another doubt; inactive = no such curve, though single readings can be large; an effect the other way counts as inactive or inconclusive.
SMILES,Sm TGR inh,NS1 function inh,Pf growth 48h,Cycloheximide cs,Shiga toxin inh,Pf growth 96h
CN(C)S(=O)(=O)c1ccc(C(=O)NC2CC(=O)N(c3ccc4c(c3)OCCO4)C2)cc1 (configuration not stated),-1%,x,x,x,x,x
Cc1ccc(S(=O)(=O)N(CC(=O)Nc2ccccc2-c2ccccc2)c2ccc(C)cc2C)cc1,-6%,7%,u,-1,-14,-18%
CC1Cc2cc(/C(O)=C3/C(=O)C(=O)N(CCCn4ccnc4)C3c3ccc(F)cc3)ccc2O1 (configuration not stated),9%,-11%,35%,21*,63,8%
CCc1ccc(C(=O)/C=C/c2ccc([N+](=O)[O-])o2)cc1,3.2µM*,-219%,x,13*,18,20%
COc1ccc(CC(=O)OCC(=O)N2CCCc3ccccc32)cc1,2%,x,-8%,x,x,3%
Cc1c(-c2ccccc2)n[nH]c1C(=O)NN,0%,x,15%,43*,97*,79%
COc1cccc(C(=O)Nc2cc3c(cc2Cl)OCCCO3)c1,-4%,-27%,249%,76*,84*,311%
COc1ccc(C(=O)Nc2c(C(C)(C)C)nn(C)c2C(C)(C)C)cc1,6%,-4%,8%,1,-5,50%
COc1ccc(C)cc1NC(=O)C(=O)NCCc1sc(-c2ccc(Cl)cc2)nc1C,0%,x,x,x,x,x
O=C1N=C(N2CCCC2C(=O)O)S/C1=C\c1ccco1 (configuration not stated),7.1µM*,-1%,u,8,20,-5%
COc1ccc(CNC(=O)CN(C)S(=O)(=O)c2ccc(Br)s2)cc1,5%,-23%,19%,23*,25,0%
C/C=C(\C)C(=O)N1CC2(CC(c3cccc(NC(=O)COc4ccc(Cl)cc4)c3)=NO2)C[C@@H]1C(N)=O (some centres not stated),-15%,-3%,12µM*,-3,30,u
O=C1C(Cl)=C(Nc2ccc(O)cc2)C(=O)c2ccccc21,2.2µM*,1%,u,23*,48*,-15%
COC(=O)Cc1ccc2c3ccccc3n(C)c2c1,-13%,-87%,37%,25*,18,0%
COC(=O)c1cccc(NC(=S)NCc2ccc(F)cc2)c1,-32%,x,25%[5.75 µM],-3,2,u
CCOc1ccccc1Nc1ccc(N)cc1S(=O)(=O)O,x,3%,x,x,x,x
CCN1/C(=C/c2ccc3cc(C)ccc3[n+]2CC)Sc2cc(C)ccc21,2%,x,u,2,-21,u
COc1ccc(CC2(CO)CCN(S(=O)(=O)N(C)C)CC2)cc1,-1%[57.1 µM],-8%,25%,-2,19,5.9µM*
O=C(CC(=O)c1ccccc1)Nc1ccccn1,18%,-2%,207%,43*,76*,u
N/C(=N\OC(=O)c1ccccc1Br)c1ccc([N+](=O)[O-])cc1,u,-8%,203%,10*,19*,252%
Cc1nn2c(=O)c(NC(=O)c3ccc(Cl)cc3)cnc2s1,1%,x,4%,36*,52*,17%
CN(C(=O)c1ccc2c(Cl)c3c(nc2c1)CCC3)c1ccccc1F,-1%,x,x,x,x,x
Cc1cccc(CN2CC34CCC(CC3S2(=O)=O)O4)c1 (configuration not stated),x,x,x,9,10,x
CC(C)(C)c1ccc(C2=CSC3=NCCN23)cc1,-11%,-9%,u,-4,-4,0.26µM*
N#Cc1ccc(S(=O)(=O)N2CCN(S(=O)(=O)c3ccc4c(c3)OCCO4)CC2)cc1,x,x,x,-2,22,x
SMILES,Sm TGR inh,NS1 function inh,Pf growth 48h,Cycloheximide cs,Shiga toxin inh,Pf growth 96h
Cc1cccc(-c2nc(-c3ccncc3)no2)c1,6%,-25%,198%,40*,133*,10µM*
Nc1ccn([C@@H]2O[C@H](COC(=O)C34CC5CC(CC(C5)C3)C4)[C@@H](O)[C@@H]2O)c(=O)n1,x,-3%,x,x,x,x
CCOc1ccc(NC(=O)C(=S)NC2CCCCC2)cc1,-6%,0%,18%,22*,37,8%
COc1ccc(-c2cc(-n3c(C(F)(F)F)nc4ccccc43)n(CCC#N)n2)cc1,14%,-1%,13µM*,6,13,x
Cc1c(N2C(=O)CS/C2=N\N=C\c2ccc(Cl)cc2)c(=O)n(-c2ccccc2)n1C,-24%,10%,20%,-3,-12,44%
CCC(=O)OCC(=O)[C@@]1(OC(=O)CC)[C@@H](C)C[C@H]2[C@@H]3CCC4=CC(=O)C=C[C@]4(C)[C@@]3(F)[C@@H](O)C[C@@]21C,x,x,x,7,-7,x
Cc1ccc(S(=O)(=O)N(C)c2ccc(C(=O)N3CCN(Cc4ccc5c(c4)OCO5)CC3)cc2)cc1,0%,-110%,x,-2,8,u
COc1cccc(C2N(Cc3ccccc3)C(=O)C2(F)F)c1OC (configuration not stated),-1%,-3%,7%,-6,-5,12%
CCc1ccc(S(=O)(=O)c2ccc(-n3nc(C)cc3N)cc2)cc1,-5%,x,-9%,-4,-12,-16%
COCCNC(=O)/C(C#N)=C/c1ccc2c(c1)OCO2,-9%,6%,9%,19*,41*,u
O=C(CC(=O)NC1CCCCC1)N/N=C/c1cccc2ccccc12,-3%,11%,u,0,12,u
COc1ccccc1NC(=O)CSc1nnc(NC(=O)NC2CCCCC2)s1,4%,x,x,x,x,x
COc1ccc(C(=O)Nc2cc3c4c(c2)C(C)C(=O)N4CCC3)cc1OC (configuration not stated),-2%,x,u,x,x,-23%
O=c1c2ccccc2[nH]c(=S)n1CCc1ccccc1,6%,-8%,16%,33*,69*,-10%
CCc1nnc(NC(=O)CSc2nnc(-c3ccccc3O)o2)s1,9%,-3%,26%,34*,92*,27%
Cc1ccccc1CSCC(=O)NCCSc1ccccn1,-11%,x,12%,22*,33,-10%
Cc1cc(SCCOc2ccccc2)nc(N)n1,-19%,-75%,99%,28*,80*,23%
COc1ccc(-n2cc(-c3ccccc3)nc2SC)cc1,2%,-9%,56%,47*,65*,4%
O=C(Cc1ccccc1)N1CCCC(c2nc(-c3ccc(S(=O)(=O)N4CCCC4)cc3)no2)C1 (configuration not stated),6%,3%,x,-2,-8,8.3µM*
Cc1ccc(C(=O)NC(=S)Nc2ccc(S(=O)(=O)N3CCN(C)CC3)cc2)cc1,28µM*,18%,u,26*,18,u
CC(=O)c1c(C)[nH]c(C(=O)Nc2ccc(Cl)cc2)c1C,-16%,-11%,u,41*,62*,-20%
Cc1ccc(Cn2c(CO)cnc2SCC(=O)Nc2ccc(C)c(Cl)c2)cc1,3%,x,x,9,21,x
O=C(CCN1CCN2CCCC2C1)N1c2ccccc2Sc2ccc(Cl)cc21 (configuration not stated),10%,2%,u,-2,-11,11µM*!
CCOc1ccc2nc(NC(=O)C3CCCN(S(=O)(=O)c4cccs4)C3)sc2c1 (configuration not stated),6%,-44%,15µM*,9,14,-14%

# Screens deposited in PubChem BioAssay by National Center for Advancing Translational Sciences (NCATS).
